Where “and” joins values, the source holds several entries; their conditions need not be identical. Equal entries are not always repeated. Calls of active or inactive are those of the source. Unless noted, no stated cut-off is given here; in the data, active means inhibition above about 80%; inactive means the rest.
Key:
[1] = sensitizers of A549 cells to miR-34 induction, primary screen, imaging, A549 dox-inducible miR-34, nuclei and caspase counts (AID 1347080;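 active means compounds whose cell count with miR-34 switched on is under 0.7 times the count with it off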); settings: A549 miR-34 inducible, Hoechst nuclei count, 48 h
[2] = survival rescue of mitochondrial mutant cells in low glucose, primary screen, MELAS cybrids, Rieske KO mouse fibroblasts, CellTiter-Glo (AID 1508586;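 active means mean z-score across replicates of 1.96 or higher in either the MELAS or the Rieske mutant cell line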;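 further: z relative to plate mean and SD of compound and empty wells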)
[3] = target: NAD(+) hydrolase SARM1 (Homo sapiens) (UniProt Q6SZW1); experiment: SARM1 TIR NADase inhibitors, cell lysate, NAD-Glo luminescence (AID 1508614;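 active means compound whose remaining NAD level is above about 45 nM, limit read from the data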); settings: SAM-TIR HEK293T lysate NADase, at 1 µM, stronger effect = higher value
Sequence of NAD(+) hydrolase SARM1 (Homo sapiens) (Q6SZW1 whole entry, looked up): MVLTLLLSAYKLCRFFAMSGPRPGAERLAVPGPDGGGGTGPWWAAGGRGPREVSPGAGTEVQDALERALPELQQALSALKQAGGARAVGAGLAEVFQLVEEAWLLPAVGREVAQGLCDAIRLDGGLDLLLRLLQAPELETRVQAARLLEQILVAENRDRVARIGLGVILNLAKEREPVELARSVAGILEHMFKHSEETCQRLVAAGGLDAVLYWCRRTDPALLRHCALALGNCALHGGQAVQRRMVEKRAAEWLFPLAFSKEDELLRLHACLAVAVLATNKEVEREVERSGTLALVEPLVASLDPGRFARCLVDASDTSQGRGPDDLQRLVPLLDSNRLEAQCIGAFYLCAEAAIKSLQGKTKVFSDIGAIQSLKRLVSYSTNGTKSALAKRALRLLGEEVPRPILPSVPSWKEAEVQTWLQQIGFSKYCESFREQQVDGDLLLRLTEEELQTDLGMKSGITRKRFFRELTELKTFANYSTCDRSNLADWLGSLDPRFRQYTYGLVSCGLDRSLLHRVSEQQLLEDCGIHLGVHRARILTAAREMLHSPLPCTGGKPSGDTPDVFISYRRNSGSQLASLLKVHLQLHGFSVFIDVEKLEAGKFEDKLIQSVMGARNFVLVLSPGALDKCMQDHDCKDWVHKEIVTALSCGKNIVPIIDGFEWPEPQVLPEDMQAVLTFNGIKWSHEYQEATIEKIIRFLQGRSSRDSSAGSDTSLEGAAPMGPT

[4] = viability rescue of complex I mutant cybrids, primary screen, cell-based, galactose medium, ATP luminescence (AID 1645843;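 active means z-score of at least 1.8 in each of two replicates, scored against plate mean and spread of sample wells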;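 further: positive z means more ATP and so rescue of galactose-driven cybrid death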); settings: complex I mutant cybrid cells, 72 h, stronger effect = higher value
[5] = LFS_MB_P medulloblastoma growth inhibition, cell-based, chromothripsis tumors, cisplatin or BGB combos (AID 1671449); settings: LFS_MB_P medulloblastoma cells;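 further: cells exposed for 96 hours; 0% = vehicle DMSO and 100% = killing by high DMSO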
[6] = HDN33 neuroblastoma growth inhibition, cell-based, chromothripsis tumors, cisplatin or BGB combos (AID 1671450); settings: HDN33 neuroblastoma cells, stronger effect = higher value;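 further: cells exposed to compound for four days; 0% = vehicle DMSO and 100% = cell killing by high DMSO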
[7] = ICB984 medulloblastoma cell growth inhibition, synergistic combos for chromothripsis tumors, cisplatin or BGB combos (AID 1671451; call rule not given here;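 further: cells exposed for 96 hours before readout; 0% = vehicle DMSO and 100% = killing by high DMSO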); settings: ICB984 medulloblastoma cells, drug combinations, stronger effect = higher value
[8] = LFS_MB_1R medulloblastoma cell growth inhibition, synergistic combos for chromothripsis tumors, cisplatin or BGB combos (AID 1671452); settings: LFS_MB_1R medulloblastoma cells, stronger effect = higher value;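 further: cells exposed for 96 hours before readout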
[9] = HTB85 osteosarcoma cell growth inhibition, synergistic combos for chromothripsis tumors, BGB or cisplatin IC20 combos (AID 1671453); settings: HTB85 osteosarcoma cells, drug combinations, stronger effect = higher value;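 further: cells exposed for 96 hours before readout; 0% = vehicle DMSO and 100% = high DMSO killing control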
[10] = CRL2098 osteosarcoma cell growth inhibition, synergistic combos for chromothripsis tumors, BGB or cisplatin IC20 combos (AID 1671454); settings: CRL2098 osteosarcoma cells, drug combinations, stronger effect = higher value;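 further: cells exposed for 96 h before readout; 0% = vehicle DMSO and 100% = killing by high DMSO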
[11] = HD-MB03 medulloblastoma cell growth inhibition, synergistic combos for chromothripsis tumors, BGB or cisplatin IC20 combos (AID 1671455; in the data active means inhibition above about 83%;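 further: 0% = vehicle DMSO and 100% = high DMSO as cytotoxic control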); settings: HD-MB03 medulloblastoma cells, stronger effect = higher value
[12] = stronger effect = lower value, cell number ratio, induced over uninduced
[13] = measured here: relative caspase fold change +Dox/-Dox
[14] = measured here: total cells with miR-34 induction, stronger effect = lower value
[15] = measured here: total cells without miR-34 induction
[16] = MELAS cybrid survival, CellTiter-Glo 48 h, stronger effect = higher value
[17] = Rieske KO mouse fibroblast survival, CellTiter-Glo 72 h
[18] = at 0.5 µM, stronger effect = higher value
[19] = measured here: combination with BGB IC20, at 0.005 µM
[20] = measured here: combination with BGB IC40, at 0.005 µM
[21] = measured here: combination with BGB IC40, at 0.05 µM
[22] = measured here: combination with cisplatin, at 0.5 µM, stronger effect = higher value
[23] = measured here: combination with cisplatin, at 5 µM, stronger effect = higher value
[24] = measured here: with BGB IC20 combination, at 0.5 µM
[25] = measured here: with cisplatin IC20 combination, at 0.5 µM
[26] = measured here: 5 uM single agent, at 5 µM
[27] = measured here: combination with cisplatin, at 0.5 µM
[28] = measured here: combination with cisplatin, at 5 µM
[29] = measured here: with BGB IC20, at 0.5 µM
[30] = measured here: with BGB IC20, at 5 µM
[31] = measured here: with cisplatin IC20, at 0.5 µM
[32] = measured here: with cisplatin IC20, at 5 µM
[33] = measured here: combination with BGB at IC20, at 0.5 µM
[34] = measured here: combination with cisplatin at IC20, at 0.5 µM
[35] = measured here: combo with BGB at IC20, at 0.5 µM
[36] = measured here: combo with cisplatin at IC20, at 0.5 µM

C[C@H]1COc2c(C3(N)CC3)c(F)cc3c(=O)c(C(=O)O)cn1c23
fold change [1, 12]: 0.94 (inactive) and 0.878 (inactive) | fold change [1, 13]: 0.784 and 0.738 | cell count [1, 14]: 8060 and 10100 | cell count [1, 15]: 8570 and 11500 | z-score [2, 16]: 0.246 (inactive) | z-score [2, 17]: -0.0845 | remaining NAD [3]: 10 nM (inactive) | z-score [4]: 0.735 (inactive) | inhibition [5, 18]: -4.46% (inactive) | inhibition [5, 19]: -13% | inhibition [5, 20]: -17.8% | inhibition [5, 21]: -33.8% | inhibition [5, 22]: -7.85% | inhibition [5, 23]: -33.3% | inhibition ([6]; BGB combo, at 5 µM): -18.1% | inhibition ([6]; at 0.5 µM): -10.4% (inactive) | inhibition ([6]; cisplatin combo, at 5 µM): -7.06% | inhibition [6, 24]: -22.3% | inhibition [6, 25]: -3.47% | inhibition ([6]; single agent, at 5 µM): -13.5% | inhibition ([7]; BGB IC20 combo, at 0.005 µM): -21.1% | inhibition ([7]; BGB IC40 combo, at 0.005 µM): 4.03% | inhibition ([7]; BGB IC40 combo, at 0.05 µM): -27.4% | inhibition ([7]; at 0.5 µM): -17.9% (inactive) | inhibition ([7]; cisplatin combo, at 0.05 µM): -30.9% | inhibition ([7]; cisplatin combo, at 0.5 µM): -13.3% | inhibition ([7]; cisplatin combo, at 5 µM): -41.9% | inhibition [7, 26]: -29.9% | inhibition ([8]; at 0.5 µM): -26.1% (inactive) | inhibition [8, 21]: -41.4% | inhibition [8, 27]: -26.2% | inhibition [8, 28]: -29.7% | inhibition ([9]; at 0.5 µM): -9.68% (inactive) | inhibition [9, 29]: -30.1% | inhibition [9, 30]: -48.1% | inhibition [9, 31]: -17.4% | inhibition [9, 32]: -41% | inhibition ([9]; single agent, at 5 µM): 3.14% | inhibition ([10]; at 0.5 µM): -44.1% (inactive) | inhibition [10, 33]: -27.6% | inhibition [10, 34]: -41.6% | inhibition ([11]; at 0.5 µM): -8.87% (inactive) | inhibition [11, 35]: -6% | inhibition [11, 36]: -11.8%

Nc1nc2c(ncn2CCC(CO)CO)c(=O)[nH]1
fold change [1, 12]: 0.945 (inactive) and 0.956 (inactive) and 0.874 (inactive) | fold change [1, 13]: 1.67 and 0.466 and 0.841 | cell count [1, 14]: 10200 and 9130 and 9970 | cell count [1, 15]: 10800 and 9540 and 11400 | z-score [2, 16]: -0.249 (inactive) and -1.06 (inactive) and -0.78 (inactive) | z-score [2, 17]: -0.179 and 0.138 and 0.0729 | remaining NAD [3]: 10 nM (inactive) | z-score [4]: 0.83 (inactive) and 0.595 (inactive) | inhibition [5, 18]: -31.4% (inactive) and 10.2% (inactive) | inhibition [5, 19]: 18% and -5.86% | inhibition [5, 20]: -15.5% and -23.1% | inhibition [5, 21]: -8% and -22.9% | inhibition [5, 22]: -43% and 6.39% | inhibition [5, 23]: -0.859% and -46.3% | inhibition ([6]; BGB combo, at 5 µM): -37% and 3.74% | inhibition ([6]; at 0.5 µM): -21.5% (inactive) and -13.7% (inactive) | inhibition ([6]; cisplatin combo, at 5 µM): -35.4% and 5.76% | inhibition [6, 24]: -20.3% and -5.75% | inhibition [6, 25]: -28.1% and -7.91% | inhibition ([6]; single agent, at 5 µM): -23.7% and -10.4% | inhibition ([7]; BGB IC20 combo, at 0.005 µM): 6.03% and -7.22% | inhibition ([7]; BGB IC40 combo, at 0.005 µM): -30.8% and -8.59% | inhibition ([7]; BGB IC40 combo, at 0.05 µM): -28.9% and 4.12% | inhibition ([7]; at 0.5 µM): -31.2% (inactive) and -13.2% (inactive) | inhibition ([7]; cisplatin combo, at 0.05 µM): -34.1% and 1.44% | inhibition ([7]; cisplatin combo, at 0.5 µM): -50.7% and 4.42% | inhibition ([7]; cisplatin combo, at 5 µM): -20.3% and -61.9% | inhibition [7, 26]: 6.97% and -17.4% | inhibition ([8]; at 0.5 µM): -19.7% (inactive) and -18.4% (inactive) | inhibition [8, 21]: -23.5% and -18.9% | inhibition [8, 27]: -56.8% and -22.6% | inhibition [8, 28]: -7.78% and -27.3% | inhibition ([9]; at 0.5 µM): -21.5% (inactive) and -5.99% (inactive) | inhibition [9, 29]: -16.4% and -34.5% | inhibition [9, 30]: -7.68% and -31% | inhibition [9, 31]: -24.9% and -1.09% | inhibition [9, 32]: -9.05% and -28% | inhibition ([9]; single agent, at 5 µM): -16.3% and 0.079% | inhibition ([10]; at 0.5 µM): -37% (inactive) and -44.9% (inactive) | inhibition [10, 33]: -37.8% and -1.8% | inhibition [10, 34]: -13.5% and -79.6% | inhibition ([11]; at 0.5 µM): -6.81% (inactive) and 1.52% (inactive) | inhibition [11, 35]: -13.9% and 7.53% | inhibition [11, 36]: -2.89% and -3%

— PubChem BioAssay
